An excerpt weighted towards active compounds, which were near 1.8% of everything screened.
Ba/F3 V617F tox: reduce viability of Ba/F3 cells dependent on JAK2V617F; actives 1.1% (n = 220,000); AID 1446; Ba/F3 EpoR-JAK2V617F viability, ATP luminescence; inhibition, % at 5.6 µM;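 active = inhibition above the campaign mean plus 3 SD over all tested compounds, cut at about 24% in these data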;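 note: cytokine-independent growth of Ba/F3 cells driven by EpoR plus mutant JAK2; 0% = DMSO-treated cells and 100% = JAK inhibitor I control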
BaF3 tox: reduces parental Ba/F3 cell viability, JAK2V617F counter-screen | AID 1486 | inhibition, % at 5.6 µM | CellTiter-Glo ATP luminescence | actives 1.1% (n = 220,000);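 active = inhibition above a per-campaign cutoff, the mean inhibition of all tested compounds plus 3 SD, cut at about 27% in these data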;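 note: 0% = DMSO wells and 100% = JAK Inhibitor I control wells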
APP transl inh: APP translation inhibition; inhibition, % at 2 µM; actives 0.82% (n = 190,000); SH-SY5Y APP 5'UTR-luciferase reporter, luminescence; AID 1285;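 active = inhibition above a set limit, derived from the sample mean plus 3 SD, cut at about 45% in these data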
IEC-6 cytotox: counter-screen for KLF5 inhibitors: cytotoxicity in IEC-6 cells. IEC-6 cytotoxicity, luminescence viability. inhibition, % at 5 µM. actives 0.78% (n = 290,000). AID 1825; in the data active = inhibition above about 22%;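 note: 0% = plate median of test compound wells and 100% = cytotoxic reference compound wells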
KLF5 inh: kruppel-like factor 5 inhibition | DLD-1 KLF5 promoter-luciferase reporter, luminescence | inhibition, % at 5 µM | actives 0.23% (n = 290,000) | AID 1700;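 active = inhibition above a per-plate limit of that plate's mean compound inhibition plus 3 SD, cut at about 60% in these data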;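 note: 0% = DMSO wells and 100% = LY294002 at 200 µM; higher means less KLF5 promoter-driven luciferase light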
* hit, by the source's call; · = not tested or not shown.

SMILES	Ba/F3 V617F tox	BaF3 tox	APP transl inh	IEC-6 cytotox	KLF5 inh
COc1ccccc1NC(=O)CNc1ccc(F)c(Cl)c1	-4.9	-0.8	-5.0	4.5	-18.1
COC(=O)CS(=O)(=O)c1nnc([C@H](Cc2ccccc2)NC(=O)OC(C)(C)C)o1	-2.6	1.2	22.9	1.2	-14.3
COc1cc(NC(=O)Cn2ccsc2=N)cc(OC)c1	0.2	0.4	·	4.9	-5.7
Cc1onc(-c2ccccc2)c1C(=O)N1CCN(c2ccccc2F)CC1	·	·	·	-8.2	-2.5
Nc1nc(Cl)nc2ncn(Cc3ccccc3)c12	·	·	·	-7.0	1.0
Oc1ccc(Nc2nc(-c3ccc4ccccc4c3)cs2)cc1	98.5*	57.3*	2.4	4.3	-189.7
O=S1(=O)NC(CC2=CCCCC2)C2CCCCC2O1 (stereo not drawn)	·	·	·	-0.6	-2.4
Nc1cc(Cl)ccc1N1CCCC1	41.6*	55.1*	-4.4	-0.8	-30.7
CCOC(CCNC(=O)c1cn(CC(C)C)c(=O)c2c1c1ccccc1n2C)OCC	·	·	·	1.3	-20.0
Fc1ccc(-n2cc(-c3ccccc3)c3c(N4CCOCC4)ncnc32)cc1	0.6	6.1	12.0	4.4	6.4
COC(=O)c1ccc(NS(=O)(=O)c2ccc(-c3cc(C)no3)s2)cc1	·	·	·	2.2	-0.8
COc1cccc(/C=N/Nc2ncnc(Cl)c2N)c1O	8.2	11.2	78.0*	-0.6	-29.6
CC(C)c1cc(C(=O)Nc2cc(Cl)ccc2O)no1	16.2	37.2*	-138.6	1.0	-94.2
Nc1ccccc1-c1nc2ccccc2[nH]c1=O	·	·	·	5.1	-14.5
COc1cccc(NC(=O)C2CCN(S(=O)(=O)c3ccc4c(c3)C(C)(C)C(=O)N4C)CC2)c1	·	·	·	-6.8	-23.4
CCCC[n+]1ccn(-c2nc3ccccc3nc2[N-]S(=O)(=O)c2cccs2)c1	98.2*	85.8*	·	18.3	19.4
Cc1sc2ncnc(N3CCC(C)CC3)c2c1C	-1.0	4.0	-6.5	1.7	-0.4
CC(/C=N/NC(=O)c1cc(-c2ccncc2)nc2ccccc12)=C\c1ccco1	-3.2	0.4	87.6*	-6.5	-20.7
O=C(OCCN1C(=O)c2cccc3c(N4CCOCC4)ccc(c23)C1=O)c1ccc(Cl)cc1Cl	-3.2	0.1	94.1*	-3.4	-11.3
CCn1ncc(C2=NOC(C(=O)Nc3cccc(O)c3)C2)c1C (stereo not drawn)	-2.5	1.9	-2.6	-3.2	-34.2
COc1cc(/C=C2/SC(=Nc3ccc(O)cc3)NC2=O)ccc1O	75.2*	72.5*	·	13.4	36.1
Nc1ncnc2c1ncn2[C@H]1C[C@H](O)[C@@H](CO)O1	0.7	9.4	-4.1	4.9	-25.9
Cn1cc([N+](=O)[O-])c(C(=O)Nc2ccc(-c3nc4ccccc4[nH]3)cc2)n1	4.1	1.2	-50.6	24.8*	-60.8
Cc1cc(/C=N/n2cnnc2)c(C)n1-c1ccc(OCc2ccc(Cl)cc2Cl)cc1	-0.2	5.3	50.9*	-1.5	57.3
Cc1ccc(NC(=O)C[n+]2cc(-c3ccc(C)cc3)n3c2CCC3)cc1	-4.0	-1.1	·	-4.1	-6.6
SMILES	Ba/F3 V617F tox	BaF3 tox	APP transl inh	IEC-6 cytotox	KLF5 inh
Oc1ccc(/C=N/N2CCN(C3c4ccccc4-c4ccccc43)CC2)cc1	0.1	-3.5	·	0.1	-30.5
CCOC(=O)c1[nH]c(C=O)c(C(=O)OCC)c1C	4.0	2.9	91.4*	-4.2	42.2
COC(=O)c1ccccc1NC(=O)N[C@@H](C)C(=O)OC	-3.1	-1.0	76.2*	3.1	-10.1
CCOC(=O)c1[nH]c(C)c(C(=O)O)c1C	-3.5	2.3	5.4	-3.3	-46.4
Cc1ccc(-c2ccc(/C=C3\SC(N4CCOCC4)=NC3=O)o2)cc1	-3.3	11.2	17.2	101.8*	-24.4
Nc1cc(F)ccc1N1CCCCCC1	38.9*	57.2*	2.4	-5.3	-25.2
CC(C)CCNC(=O)CCCC1=NS(=O)(=O)c2ccccc2N1	2.0	-0.1	-32.5	0.9	-5.2
[2H]c1c([2H])c([2H])c(-c2nc(N3CCCCCC3)sc2C(=O)c2ccccc2)c([2H])c1[2H]	3.7	95.5*	-3.5	-3.5	-19.9
Cc1cccc(Nc2nc(N)nc(-c3oc4ccccc4c3C)n2)c1	-4.6	3.8	·	11.5	-63.3
O=[N+]([O-])c1ccc(COc2ccc(Br)cc2CN2CCOCC2)cc1	2.0	90.0*	-9.7	1.3	-8.6
CCc1ccccc1NC(=S)NN	-0.2	2.5	91.6*	-1.3	-3.8
COc1ccccc1-c1nnc2sc(-c3cc4ccccc4o3)nn12	88.2*	79.7*	5.5	58.1*	-1.1
Cc1ccc(C(=O)c2cc([N+](=O)[O-])ccc2N2CCOCC2)cc1	5.1	5.0	93.2*	1.7	9.9
Cn1c(=O)n(C)c2cc(NS(=O)(=O)c3ccc4c(c3)CCCC4)ccc21	24.8*	27.6*	1.5	19.3	-32.9
FC(F)Sc1ccc(-n2c(-c3ccc(Cl)cc3)c[n+]3c2CCC3)cc1	23.9*	44.3*	2.3	1.0	0.3
CC(=O)NC1=NN(C(C)=O)C(C)(c2ccco2)S1 (stereo not drawn)	-0.5	7.8	3.0	-1.8	12.5
COc1ccc(C(=O)NNC2=CC(=O)CC(C)(C)C2)cc1OC	-2.2	5.9	4.4	-11.1	-3.2
CCCN(CCC)CCNC(=O)C1CCN(Cc2nc(-c3ccc(Cl)cc3)oc2C)CC1	7.3	19.0	15.6	57.2*	3.3
CC1SC(=S)N(c2ccc(N(C)C)cc2)C1=O (stereo not drawn)	·	·	·	14.4	-17.3
O=C(Nc1nc2ccccc2s1)C1CCCO1 (stereo not drawn)	-2.0	95.0*	-48.6	-3.6	-152.4
O=S(=O)(c1ccc(Cl)c(Cl)c1)c1snnc1-c1ccccc1	57.7*	41.6*	95.4*	2.1	19.4
O=Cc1[nH]c2ccccc2c1N(C(=O)CCl)c1ccc([N+](=O)[O-])cc1	-1.9	-1.6	·	-3.3	-7.1
Fc1ccc(-n2cc(-c3ccccc3)[n+]3c2SCC3)cc1	48.7*	78.9*	-4.0	-4.9	-11.7
CC1CCc2cc(F)ccc2N1C(=O)c1ccc2c(c1)OCO2 (stereo not drawn)	32.3*	35.9*	-9.6	6.4	-1.2
S=C(Nc1ccc(Cl)cc1)c1nc2ccccc2s1	-2.4	-0.7	-64.8	0.4	-25.1
Cc1cc(C2=NNC(=NC3CCCCC3)SC2)c(C)n1-c1c(C)n(C)n(-c2ccccc2)c1=O	-1.5	-0.6	-6.2	-3.9	-4.0
O=C(c1cc(Cl)ccc1OCc1ccccc1)N1CCOCC1	·	·	·	-3.9	-35.8
CC(=O)OCCCCCCCCCCC[N+]1(C)CCCCC1	25.4*	51.1*	-19.1	-4.1	-4.5
O=S1(=O)N=C(N2CCN(Cc3ccccc3)CC2)c2ccccc21	-3.9	60.4*	1.7	9.3	-4.7

Bioassay records deposited in PubChem by several laboratories.
